The values below come from PubChem BioAssay (Tox21).

Several values for one entry are separate records, joined by “and”; a condition that tells them apart may be missing. Identical values can stand only once. Unmarked numbers belong to inactive results. Inconclusive results are not listed. Activity calls are given as the source filed them. Unless noted, calls come from the whole dose curve; as a rule, active = well fitted curve in the direction sought with a large enough effect in the repeat runs; inconclusive = weak or mixed curves; inactive = no such curve, though single readings can be large; an effect the other way counts as inactive or inconclusive.

The nature of experiment [1]: qHTS assay for small molecule agonists of the p53 signaling pathway (AID 651631; calls by dose curve; note: nearly all actives have a fitted effect of over 15% in size; note: potency is the fitted concentration of half-maximal effect). The procedure, abridged:
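Stably transfected HCT-116 cells (beta-lactamase behind p53 response elements) get compounds after a 5 h settling period; 16 h later at 37 °C, FRET substrate is loaded and fluorescence read after 2 h.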

Experiment [2] is described as follows: qHTS assay for small molecules that induce genotoxicity in human embryonic kidney cells expressing luciferase-tagged ATAD5 (AID 651632). Note: nearly all actives have a fitted effect of over 15% in size. In a few lines:
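Genotoxicity read-out via ATAD5-luciferase: HEK293T cells, 16 hr compound incubation at 37C, Amplite detection.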

Experiment [3] in a line: qHTS assay for small molecule agonists of the p53 signaling pathway - cell viability (AID 651633; calls by dose curve; note: nearly all actives have a fitted effect of over 30% in size; note: potency is the fitted concentration of half-maximal effect). The procedure, abridged:
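p53RE-bla cells were treated with compound for 16 hours at 37 C. Cytotoxicity was then measured as CellTiter-Glo luminescence after 30 min at room temperature.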

Experiment [4] can be described thus: qHTS assay for small molecules that induce genotoxicity in human embryonic kidney cells expressing luciferase-tagged ATAD5 - cell viability (AID 651634; calls by dose curve; note: nearly all actives have a fitted effect of over 25% in size; note: potency is the fitted concentration of half-maximal effect). In a few lines:
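Live-cell protease activity (CellTiter-Fluor, fluorescence) indicates viability. HEK293T cells with luciferase-tagged ATAD5; 15.5 hr compound treatment at 37C.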

A short description of experiment [5]: qHTS assay for small molecule disruptors of the mitochondrial membrane potential - cell viability (AID 720634; calls by dose curve;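 note: human HepG2 liver cancer cells; series mostly up to about 83 µM; nearly all actives have a fitted effect of over 20% in size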). The procedure, abridged:
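Human hepatoma HepG2 cells were treated for 1 hr with test chemicals, then given m-MPI dye and CellTiter-Glo. Cell viability reflects luminescence proportional to cellular ATP.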

Experiment [6] in a line: qHTS assay for small molecule disruptors of the mitochondrial membrane potential (AID 720635). Note: potency is the fitted concentration of half-maximal effect. In a few lines:
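HepG2 cells exposed to compound 1 hr at 37C, then Mito-MPS dye 30 min. Ratio read of aggregate (540/590 nm) versus monomer (490/535 nm) fluorescence.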

Experiment [7] can be described thus: qHTS assay to test for compound auto fluorescence at 590 nm (red) in HepG2 cells (AID 720674). In a few lines:
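HepG2 cells, 2,000 per well in MEM with 10% FBS, attached overnight at 37 C, then got 23 nL compound or DMSO. After 1 hr at 37 C, 5% CO2, red fluorescence was read at 540/590 nm against Rose Bengal sodium as reference.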

The nature of experiment [8]: qHTS assay to test for compound auto fluorescence at 535 nm (green) in HepG2 cells (AID 720675).
Experiment [9] can be described thus: qHTS assay to test for compound auto fluorescence at 460 nm (blue) in HEK293 cells (AID 720678). The procedure, abridged:
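Triamterene serves as the blue fluorophore standard. Compound signal at 405/460 nm is read in HEK293 wells (2,000 cells, 10% dialyzed FBS) after overnight treatment at 37C.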

The nature of experiment [10]: qHTS assay to test for compound auto fluorescence at 590 nm (red) in HEK293 cells (AID 720679). In a few lines:
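We plated HEK293 cells in 10% dialyzed FBS medium, let them adhere for 4-5 hr, then added 23 nL compound. Overnight at 37C and 5% CO2 preceded fluorescence measurement at 540/590nm.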
% is set by controls: 0 for no effect and ±100 for the full control effect.

With `O=C(NC(=O)c1ccccc1Cl)Nc1ccc(OC(F)(F)F)cc1`, the Potency entry in experiment [1], in [2], in [3], in experiment [4], in experiment [5] and in [6] was “inactive” each time. Moreover, the Potency result in experiment [8] and in [9] was “inactive” each time. For the same compound, the compound was classed as inactive in [7] and in experiment [10].

`ClC1=C(Cl)[C@]2(Cl)[C@@H]3[C@H]4C[C@H]([C@@H]5O[C@H]45)[C@@H]3[C@@]1(Cl)C2(Cl)Cl`: the Potency result in experiment [1], in experiment [2], in experiment [3], in experiment [4], in experiment [5] and in [8] was “inactive” throughout. The Potency result in [9] was “inactive”. The Potency in [6] is 16.8 µM (active) and 19.3 µM (active). The compound was classed as inactive in experiment [7] and in experiment [10].

With `CN1[C@@H]2CC[C@H]1CC(O)C2` (stereo partly specified), the Potency entry in [1], in experiment [2], in experiment [3], in experiment [4], in [5] and in experiment [6] was “inactive” in each case. For the same compound, the Potency result in experiment [8] and in experiment [9] was “inactive” in each case. In addition, the compound was classed as inactive in experiment [7] and in experiment [10].

For the compound `CSC1=N[C@@](C)(c2ccccc2)C(=O)N1Nc1ccccc1`, the Potency entry in experiment [1], in [2], in experiment [3], in experiment [4], in experiment [8] and in [9] was “inactive” in each case. Moreover, the Potency in experiment [6] is 61.1 µM (active). Besides, the compound was called inactive in experiment [7] and in experiment [10].

`c1ccc2c(c1)cc1ccc3cccc4ccc2c1c34`: the values for the Potency in experiment [1] and in experiment [6] were 3.5 µM (active) and 14 µM (active), respectively. For the same compound, the Potency result in experiment [2], in [3], in [4] and in experiment [8] was “inactive” in each case. In addition, the compound was classed as inactive in [7].

On to `C[C@H]1[C@H](c2ccc(Cl)cc2)SC(=O)N1C(=O)NC1CCCCC1`, for which the Potency result in experiment [1], in [2], in experiment [3], in experiment [4], in experiment [8] and in experiment [9] was “inactive” throughout. For the same compound, the Potency in experiment [6] was 15.4 µM (active). In addition, in [7], the result was inactive.

Take `O=C(Cl)c1ccccc1F`: the Potency result in [1], in experiment [2], in experiment [3], in experiment [4], in [5] and in experiment [6] was “inactive” each time. Besides, the Potency entry in experiment [8] and in [9] was “inactive” in each case. For the same compound, the call in experiment [7] and in experiment [10] was inactive.

Consider `C=CC(=C)C`, for which the Potency entry in experiment [1], in [2], in experiment [3], in [4], in [5] and in [8] was “inactive” in each case. Also, the Potency result in experiment [9] was “inactive”. In addition, the compound was classed as inactive in experiment [7] and in [10].

`CC(C)c1c(CN(C)C(C)Cc2ccccc2)n(C)n(-c2ccccc2)c1=O` (stereo unspecified): the Potency result in experiment [1], in experiment [2], in [3], in experiment [4], in [5] and in experiment [6] was “inactive” throughout. Further, the fluorescence, relative to Rose Bengal in experiment [7] was 0.213% [at 18.6 µM]. For the same compound, the fluorescence, % of fluorescein control in [8] is -0.0089% [at 18.6 µM]. The fluorescence, % of triamterene in experiment [9] is -0.225% [at 18.6 µM]. For the same compound, in experiment [10], the fluorescence, % of fluorescent control was -0.993% [at 18.6 µM].

Take `CCC[CH2][Sn]([CH2]CCC)([O]C(C)=O)[O]C(C)=O`: the Potency in experiment [1] was 1.95 µM (active); in experiment [4], 1.23 µM (active); in experiment [6] it was 15.5 µM (active). The Potency entry in experiment [2], in [3], in experiment [5] and in experiment [8] was “inactive” in each case. In addition, in experiment [7], the outcome was inactive.

Consider `N#Cc1ccc(N(CC(N)=O)CC(F)(F)F)cc1C(F)(F)F`, for which the Potency result in [1], in experiment [2], in [3], in [4], in experiment [5] and in experiment [8] was “inactive” in each case. In experiment [9], the Potency result was “inactive”. Besides, the result in experiment [7] and in [10] was inactive.

With `O=[N+]([O-])c1ccc(Cl)c(Cl)c1Cl`, the Potency entry in experiment [1], in experiment [2], in experiment [3], in [4], in [5] and in [8] was “inactive” throughout. Besides, the Potency entry in experiment [9] is “inactive”. The call in [7] and in experiment [10] was inactive.

As to `CC(C)=CCN1CC[C@@]2(C)c3cc(O)ccc3C[C@@H]1[C@@H]2C`, the Potency result in experiment [1], in experiment [2], in [3], in [4], in experiment [5] and in experiment [6] was “inactive” in each case. Further, the Potency result in experiment [8] and in experiment [9] was “inactive” throughout. Besides, the compound was called inactive in [7] and in experiment [10].

For `[Cl][Hg][c]1ccccc1`, the Potency in [1] is 6.11 µM (active); in experiment [3], 1.93 µM (active); in experiment [4] it was 19.3 µM (active); in experiment [6], 6.11 µM (active). Further, the Potency entry in experiment [2], in experiment [8] and in [9] was “inactive” in each case. Besides, the result in [7] and in experiment [10] was inactive.

`NC(=O)C(Cl)Cl`: the Potency entry in experiment [1], in experiment [3], in [4], in experiment [5], in experiment [6] and in experiment [8] was “inactive” each time. Moreover, the Potency result in experiment [9] was “inactive”. Also, the compound was classed as inactive in [7] and in [10].

Turning to `Cc1cccc(Cc2cnc[nH]2)c1C`, the Potency entry in experiment [1], in experiment [2], in [4], in experiment [5], in [6] and in [8] was “inactive” in each case. In experiment [9], the Potency result was “inactive”. For the same compound, the call in experiment [7] and in experiment [10] was inactive.

Turning to `CCOP(=S)(OCC)Oc1cc(C)nc(N(CC)CC)n1`, the Potency result in experiment [1], in experiment [2], in [3], in experiment [4] and in experiment [8] was “inactive” in each case. In experiment [6], the Potency is 48.6 µM (active). For the same compound, the compound was classed as inactive in experiment [7] and in experiment [10].

For `BrCC(Br)(Br)Br`, in experiment [1], the Potency was 7.11 µM (active). In addition, the Potency result in [3], in [5] and in experiment [8] was “inactive” throughout. The outcome in [7] and in experiment [10] was inactive.

As to `C#CC1(O)CCCCC1`, the Potency result in [1], in experiment [2], in [4], in [5], in experiment [8] and in experiment [9] was “inactive” in each case. The outcome in experiment [7] and in experiment [10] was inactive.

As to `COc1nc(C)nc(NC(=O)NS(=O)(=O)c2ccccc2Cl)n1`, the Potency result in [1], in experiment [3], in experiment [4], in experiment [5], in experiment [6] and in experiment [8] was “inactive” each time. For the same compound, the Potency result in experiment [9] was “inactive”. Also, the compound was called inactive in [7] and in experiment [10].

With `CN=C=O`, the Potency entry in experiment [1], in experiment [3], in [4], in experiment [5], in [8] and in experiment [9] was “inactive” in each case. Besides, the compound was called inactive in [7] and in experiment [10].

In the case of `Cc1nn(-c2cc(NS(C)(=O)=O)c(Cl)cc2Cl)c(=O)n1C(F)F`, the Potency entry in experiment [1], in [3], in experiment [4], in experiment [5], in experiment [8] and in [9] was “inactive” in each case. Further, the outcome in [7] and in [10] was inactive.

For `CNC(C)(C)Cc1ccccc1`, the Potency entry in experiment [1], in experiment [3], in [4] and in experiment [5] was “inactive” in each case. Moreover, the fluorescence, relative to Rose Bengal in [7] is -0.065% [at 18.6 µM]. Moreover, in experiment [8], the fluorescence, % of fluorescein control is -0.216% [at 18.6 µM]. For the same compound, the fluorescence, % of triamterene in experiment [9] is 0.0048% [at 18.6 µM]. In [10], the fluorescence, % of fluorescent control was 0.101% [at 18.6 µM].
